Compound activity as filed in PubChem BioAssay.
Hits are enriched below; roughly 7.9% of the tested compounds scored in any of these assays.
MITF inh: blocks MITF activity; TRPM1 promoter luciferase, luminescence, 24 h; inhibition, % (concentration not given with the values); actives 0.28% (n = 37,000); in the data active = inhibition above about 85%; inconclusive = no clear call, values can overlap the other calls; inactive = below about 68%;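 also: human melanocyte line stably carrying TRPM1 promoter luciferase reporter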
NOMO-1 viab: STK33 inhibitor candidate reducing NOMO-1 cell viability; NOMO-1 AML viability, CellTiter-Glo luminescence, 72 h; inhibition, % (concentration not given with the values); actives 7.5% (n = 37,000); AID 2330; in the data active = inhibition above about 80%; inconclusive = no clear call, values can overlap the other calls
PD-1 reverse act: activators reversing PD-1 mediated T-cell inhibition. primary human CD4 T cells, PD-L1 beads, CellTiter-Glo 96 h. activation, % (concentration not given with the values). 29,000 tested, under 10 active; call rule not given here;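 also: 0% = median vehicle wells and 100% = positive control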
Shh pathway inh: blocks Sonic Hedgehog signaling. Shh-LIGHT2 Gli-luciferase reporter, 30 h. inhibition, % (no concentration beside the values). actives 2.1% (n = 22,000). AID 2313;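 active = mean inhibition across valid replicates above about 65%, limit read from the data; inconclusive = mean under the limit, yet half or more replicates past it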;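 also: pathway switched on by Shh-conditioned medium diluted 1 in 25 in low serum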
Numbers without * were called inactive; u = inconclusive; x = not tested or not shown.

SMILES	MITF inh	NOMO-1 viab	PD-1 reverse act	Shh pathway inh
C/C=C(/C)C(=O)O[C@H]1C(C)=C2[C@H]([C@@H]1OC(=O)CCCCC)[C@@](C)(OC(C)=O)C[C@H](OC(=O)CCC)[C@@]1(O)[C@H]2OC(=O)[C@@]1(C)O	69	99*	-42	105*
CN1CCc2cc(O)cc3c2[C@H]1Cc1ccc(O)c(O)c1-3	-18	105*	x	31
C/C=C\C(=O)O[C@@H]1C[C@H]2O[C@@H]3C=C(C)C(=O)C[C@]3(C)[C@]1(C)[C@]21CO1	92*	122*	-9	65*
O=C(Cn1cc(C(=O)c2ccccc2)c2ccccc21)Nc1ccc(F)cc1	38	49	0	x
CC[C@@H]1/C=C\C=C\C[C@H](C)C(O)[C@](C)(O)C(=O)[C@H](C)C(O)[C@H](C)C(=O)[C@H](C)[C@@H](O)[C@H](C)/C=C/C(=O)O[C@H]2[C@@H](C)[C@@H](CC1)O[C@@]1(CC[C@@H](C)[C@@H](C[C@H](C)O)O1)[C@@H]2C (some centres not stated)	75	124*	-15	108*
O=C1NC(=O)C(CCc2ccncc2)(CCc2ccncc2)C(=O)N1c1ccccc1F	4	-7	-1	x
COc1cc2c(cc1O)[C@@H]1Cc3ccc(OC)c(O)c3CN1CC2	28	108*	x	-9
O=C1NC(=O)C(=C/C=C/c2ccccc2)C(=O)N1	87*	113*	-9	u
COc1ccc(OC)c(NC(=S)NCCc2cnc[nH]2)c1	-11	38	3	x
CCN1CC2(COC)CCC(O)C34C5CC6C(OC)CC(O)(C5C6O)C(C(OC)C23)C14 (configuration not stated)	-2	1	0	-17
O=C(CC[N+](=O)[O-])OC[C@H]1O[C@@H](O)[C@H](OC(=O)CC[N+](=O)[O-])[C@@H](OC(=O)CC[N+](=O)[O-])[C@@H]1OC(=O)CC[N+](=O)[O-]	9	106*	x	41
COc1ccc(C(=O)O[C@H]2CC[C@@]3(C)[C@@H]4CC[C@H]5[C@]6(O)C[C@H](O)[C@@]7(O)[C@@H](CN8C[C@@H](C)CC[C@H]8[C@@]7(C)O)[C@]6(O)C[C@@]53O[C@]24O)cc1OC	-10	-7	x	-20
C=C1[C@@H](C)[C@H]2[C@H](Cc3ccccc3)NC(=O)[C@]23[C@H](OC(C)=O)C=C[C@](C)(O)C(=O)[C@@H](C)C/C=C/[C@H]3[C@@H]1O	57	114*	x	73*
COc1ccccc1OCCCn1cc(C(=O)C(C)(C)C)c2ccccc21	13	37	-2	x
O=c1c2ccccc2[nH]c(=S)n1-c1cc(C(F)(F)F)cc(C(F)(F)F)c1	9	4	-1	18
O=c1c2ccccc2nc(CSc2ccccn2)n1-c1ccccc1Cl	-4	6	2	x
